From PubChem BioAssay
Calls of active or inactive are those of the source.

biological target: Homeobox protein Hox-A13 (Mus musculus) (UniProt Q62424); experiment: disruptors of Hoxa13 oligonucleotide interaction – biochemical, fluorescence polarization, labeled oligonucleotide, primary screen (AID 1185); details: Hoxa13:DNA binding, 15 min, higher = more signal, called active from +8 up or from −8 down
Sequence (Q62424 whole entry, looked up): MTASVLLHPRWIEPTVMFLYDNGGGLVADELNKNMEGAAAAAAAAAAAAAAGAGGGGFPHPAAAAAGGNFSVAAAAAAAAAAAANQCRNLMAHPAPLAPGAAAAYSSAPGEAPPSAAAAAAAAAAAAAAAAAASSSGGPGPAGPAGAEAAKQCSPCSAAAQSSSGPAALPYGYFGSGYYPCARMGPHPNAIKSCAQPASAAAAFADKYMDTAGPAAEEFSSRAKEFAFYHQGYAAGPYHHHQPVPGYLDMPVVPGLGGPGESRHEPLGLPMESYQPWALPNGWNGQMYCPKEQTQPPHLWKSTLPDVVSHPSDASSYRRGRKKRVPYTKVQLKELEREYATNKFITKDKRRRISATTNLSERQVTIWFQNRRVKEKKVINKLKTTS

z-score, active:
CC(CCN1CCCc2nc(C)c(C)cc21)=NOC[C@@H](O)COCc1ccco1 -8.38

z-score, inactive:
COc1ccc(COC(=O)NN=C2C[C@@H](O)[C@@H](O)[C@@H]3[C@@H]4C(=O)N([C@@H](C)c5ccccc5)C(=O)[C@@H]4CC[C@@H]23)cc1 -2.18
CCN1C(=O)[C@H]2[C@H]3[C@H](O)[C@H](O)CC(=NNC(=O)OCc4ccccc4)[C@H]3CC[C@H]2C1=O -1.7
O=C1[C@H]2[C@H]3[C@H](O)[C@H](O)CC(=NO[C@@H]4O[C@H](CO)[C@@H](O)[C@H](O)[C@H]4O)[C@@H]3CC[C@H]2C(=O)N1C[C@@H]1CCCO1 -0.192
O=C1C[C@@H](O)[C@@H](O)[C@@H]2[C@@H]3C(=O)N(Cc4ccccc4)C(=O)[C@@H]3CC[C@H]12 -1.12
C[C@H]1CC[C@H]2C(=O)N[C@H](Cc3ccccc3)C(=O)N2[C@@H]1c1ccccc1 -0.879
O=C1CCCC=C1C(O)C1CCCCC1 (stereo unspecified) -0.0768
CO[C@H]1C[C@@H]2C[C@H](O)CC(CC(=O)O[C@@H](C=CCC(C)C)C[C@@H]3CC[C@H](C)[C@@H](C1)O3)O2 -0.952
CC(=O)OC[C@H]1O[C@H](CC=NOCC[C@@H]2C=C[C@H](OC(C)=O)[C@@H](COC(C)=O)O2)C=C[C@@H]1OC(C)=O -0.963
COC(=O)CC=C[C@@H](C)[C@@H](C=NOC[C@@H](O)COCc1ccco1)NS(=O)(=O)c1ccc(C)cc1 -3.79
COC(=O)[C@H](C)NC(=O)CCC1CC(OC(=O)NCc2cccc3ccccc23)CC2(CCCC(COC(=O)NCc3cccc(C(F)(F)F)c3)O2)O1 (stereo partly specified) -4.97
COC(=O)C1=C(C)N(Cc2ccccc2)C2=C3C(=O)OCC[C@@H]3[C@@](O)(C(=O)OC)C(=O)N2[C@@H]1c1ccccc1 -0.987
COC(=O)CC=C[C@@H](C)[C@@H](C=NOC[C@@H](O)[C@H]1O[C@@H]2OC(C)(C)O[C@@H]2[C@H]1O)OC 0.321
C#CCCCON=C1C[C@@H](O)[C@@H](O)[C@@H]2[C@@H]3C(=O)N(C[C@@H]4CCCO4)C(=O)[C@@H]3CC[C@H]12 -1.28
CC(C)[C@@H](OCc1ccccc1)[C@H](C)C=NOC[C@@H](O)[C@H]1O[C@@H]2OC(C)(C)O[C@@H]2[C@H]1O -1.24
CCN1C(C)=C(C(=O)OC)[C@@H](c2ccccc2)N2C(=O)[C@](O)(C(=O)OC)CC(C(C)=O)=C12 0.334
COc1cccc([C@H](O)Cn2cc(-c3ccc(CON=C(C)C)cc3)nn2)c1 -4.2
COC(=O)CC=C[C@@H](C)[C@@H](C=NOC[C@@H](C)[C@H](OCc1ccccc1)C(C)C)NS(=O)(=O)c1ccc(C)cc1 -4.05
O=C1C2=CC[C@H]3C(=O)N(c4ccc(F)cc4F)C(=O)[C@H]3[C@H]2[C@H](O)[C@@H]2O[C@H]12 -0.318
CCOC(=O)CCN1C(=O)[C@H]2[C@@H]3C(=CC[C@H]2C1=O)C(=O)[C@H]1O[C@H]1[C@H]3O -4.11
CC[C@@H](c1ccccc1)n1c(=O)n2n(c1=O)[C@H]1[C@H](O)[C@@H]3O[C@@H]3C(=NOCc3ccccc3)[C@H]1CC2 -4.2
CCOC(=O)CCN1C(=O)[C@H]2[C@H]3[C@H](O)[C@H](O)CC(=NNC(=O)OCc4ccc(OC)cc4)[C@H]3CC[C@H]2C1=O -3.67
CCOC(=O)[C@H](CC(C)C)NC(=O)CCC1CC(OC(=O)NCCc2ccc(F)cc2)CC2(CCCC(COC(=O)NCc3cccc(C(F)(F)F)c3)O2)O1 (stereo partly specified) -6.52
CCO[C@H](c1cc(OC)cc([N+](=O)[O-])c1OC)[C@H](C)[C@@H](OC)[C@H](C)C=CCC(=O)OC -0.256
CCOC(=O)[C@H](Cc1ccccc1)NC(=O)CCC1CC(OC(=O)NCc2cccc3ccccc23)CC2(CCCC(COC(=O)NCC3CCCCC3)O2)O1 (stereo partly specified) -3.1
Cc1ccc(S(=O)(=O)N[C@@H]2COC(=O)CC=C[C@@H](C)[C@H](NS(=O)(=O)c3ccc(C)cc3)COC(=O)[C@H](C)NC(=O)CC=C[C@H]2C)cc1 -1.11
CC(C)=NOC(C)CN1CCCCc2nc(C)c(C)cc21 (stereo unspecified) -1.28
O=C(NN=C1C[C@@H](O)[C@@H](O)[C@@H]2[C@@H]3C(=O)N(Cc4ccc5c(c4)OCO5)C(=O)[C@@H]3CC[C@@H]12)OCc1ccccc1 -3.09
COc1ccc(COC(=O)NN=C2C[C@@H](O)[C@@H](O)[C@@H]3[C@@H]4C(=O)N(C(C)(C)C)C(=O)[C@@H]4CC[C@@H]23)cc1 -1.64
COC(=O)CC=C1c2ccccc2[C@H](OC)[C@H]1C 0.281
COc1ccc(OC[C@H]2CN3[C@@H](CC[C@@H](C)[C@@H]3c3ccc(Br)cc3)C(=O)O2)cc1 -0.626
CC(C)=CCCC(C)=CCON=C1C[C@@H](O)[C@@H](O)[C@@H]2[C@@H]3C(=O)N(Cc4ccc5c(c4)OCO5)C(=O)[C@@H]3CC[C@@H]12 -0.814
CO[C@@H]1C=CCC(=O)N[C@@H](C)C(=O)OC[C@@H](OC)[C@H](C)C=CCC(=O)OC[C@H]1C -0.0745
CC(C)=CCCC(C)=CCON=C1C[C@@H](O)[C@@H](O)[C@@H]2[C@@H]3C(=O)N(c4cccc(Oc5ccccc5)c4)C(=O)[C@@H]3CC[C@H]12 -0.963
COc1ccc(O[C@H]2C=C[C@@H](c3ccccc3)O[C@@H]2CON=C(C)CCN2CCCc3nc(C)c(C)cc32)cc1 -4.5
CC(CCN1CCCCc2nc(C)c(C)cc21)=NO[C@H](C)c1cn([C@@H]2COC[C@H]2O)nn1 -1.36
